Screening results (PubChem BioAssay)
The list is not random: actives were taken first. Their share in the collection is about 6.1%.
DRD3 agonist – activates the human D3 dopamine receptor. max activation, %. 410,000 compounds, 0.58% hits. D3R DiscoveRx beta-arrestin cells, luminescence, 90 min. P35462; in the data active = max activation above about 30%; note: 0% is about no effect
Target sequence (P35462 whole entry, looked up): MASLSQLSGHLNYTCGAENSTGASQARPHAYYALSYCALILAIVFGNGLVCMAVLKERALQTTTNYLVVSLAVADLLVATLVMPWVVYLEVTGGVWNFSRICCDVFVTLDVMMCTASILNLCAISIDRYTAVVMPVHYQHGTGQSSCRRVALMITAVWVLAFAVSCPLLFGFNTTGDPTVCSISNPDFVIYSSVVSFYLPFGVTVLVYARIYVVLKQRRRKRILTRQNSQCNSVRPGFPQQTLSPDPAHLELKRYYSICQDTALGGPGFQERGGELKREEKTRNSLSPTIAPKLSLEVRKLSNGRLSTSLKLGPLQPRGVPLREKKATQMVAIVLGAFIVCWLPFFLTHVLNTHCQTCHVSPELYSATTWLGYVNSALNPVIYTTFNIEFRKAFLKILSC
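Cells at 1500/well, incubated overnight, then treated with pinned compounds (dopamine as control) for 90 min at 37 degrees C. DiscoveRx reagent added for 30 - 60 minutes at room temperature; luminescence read.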
DRD3 antagonist – D3 dopamine receptor (human) antagonism. 360,000 compounds, 2.5% hits. AID 652054. D3R cells, DiscoveRx beta-arrestin luminescence, antagonist mode; active compounds read low. max response, negative = inhibition, %. P35462; in the data active = max response below about -50%; inconclusive = no clear call, values can overlap the other calls; note: % is set by controls: 0 for no effect and ±100 for the full control effect
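Cells plated overnight at 1500 cells/well, then exposed to library compounds with dopamine controls for 90 minutes at 37 degrees C. DiscoveRx reagent added for 30–60 minutes at room temperature; luminescence read, quantitative HTS format.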
D1 antagonist – antagonists of human D1 dopamine receptor. HEK293 TREx D1 cells, calcium flux, dopamine EC80; active compounds read low. activity change, negative = inhibition, % at 10 µM. 360,000 compounds, 3.2% hits; in the data active = activity change below about -30%; note: % is set by controls: 0 for no effect and ±100 for the full control effect
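Kinetic fluorescence of a calcium dye serves as the read-out. D1-expressing Hek293 Trex cells, induced overnight at 30 C, are exposed to compound for 180 s before an EC80 dopamine addition, then read 180 s further.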
D1 potentiator – enhances dopamine response at the human D1 receptor. 360,000 compounds, 0.036% hits. potentiation, % at 10 µM. P21728. HEK293 TREx D1 cells, calcium flux, dopamine EC20 potentiation. AID 504651; in the data active = potentiation above about 30%; note: 0% is about no effect
ERG-DNA inh – blocks human ERG Ets domain binding to DNA; P11308; fluorescence polarization, His-ERG Ets domain / labelled DNA; Potency, µM (doses to about 76.9 µM), for the others: at the top dose FP activity, negative = inhibition, usual class: inhibitors; 370,000 compounds, 0.028% hits; active = well fitted inhibition curve with a large enough effect in the polarisation, with a control signal flat; inconclusive = small, poorly fitted or top-dose-only effect, or effect the other way, or a change in a side signal; inactive = no such curve, though single readings can be large or run the other way; the % refers to the polarisation;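 note: polarization taken with two DNA probes labelled with fluorescein and Texas red; potency is the fitted concentration of half-maximal effect; % of control where 0% means no effect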
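His-tagged ERG Ets domain (1 uM in the protein solution; 300mM KCl, 50mM Tris-HCl, 1mM EDTA, 1mM DTT, pH 7.5) received compound, then a probe mix of 5 nM fluorescein-DNA and 100nM Texas-615-DNA. Fluorescence polarization was read for both dyes.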
D1 agonist – activates the human D1 dopamine receptor | activation, % at 2 µM | 360,000 compounds, 1% hits | AID 504660 | HEK293 T-REx D1 cells, calcium flux, agonist mode | P21728; in the data active = activation above about 30%; note: 0% is about no effect
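Agonism was scored from calcium flux recorded over 180 s (1 read/s) after pintool compound addition, following a 10-cycle baseline. Cells were inducible force-coupled HEK293 TREx D1, plated overnight at 30 C and loaded with no-wash calcium dye.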
Active calls of the source: *; ? = inconclusive; / = no result shown; ! = a repeat was not active.

SMILES	DRD3 agonist	DRD3 antagonist	D1 antagonist	D1 potentiator	ERG-DNA inh	D1 agonist
COc1ccc(C2C=C(c3ccc(C)cc3)Nc3c(C(=O)Nc4ccccc4)cnn32)cc1 (stereo not drawn)	-2	/	10	0	0%	3
COc1ccc(CCn2c(=N)c(C(=O)NC3CCCC3)cc3c(=O)n4ccccc4nc32)cc1	0	7	-32*	-3	11%	0
COc1ccc(C2C=C(c3ccccc3)Nc3nc(NC(=O)/C=C/c4ccccc4Cl)nn32)cc1 (stereo not drawn)	4	/	-15	-3	-1%	8
COc1cccc(OCC(O)CN2CCOCC2)c1 (stereo not drawn)	3	0	15	-4	8%	1
CN(CC(=O)N1CCN(Cc2ccccc2)CC1)S(=O)(=O)c1ccc(Br)cc1	-38	?	-5	-1	-9%	4
CC(=O)c1ccc(N2CCN(C(=O)c3ccc(OCc4c(C)noc4C)cc3)CC2)cc1	-5	2	-32*	-2	2%	8
CC1CCCC(C)N1/N=C/c1cc(Br)cc(Br)c1O (stereo not drawn)	-9	-62*	14	-4	-8%	3
CS(=O)(=O)N1CCc2cc(C(=O)Nc3ccc(Cl)cc3)ccc21	94*	?	-9	-6	12%	8
COc1ccc(C2Nc3ccccc3C(=O)N2c2ccccc2)cc1Cn1cc([N+](=O)[O-])cn1 (stereo not drawn)	-9	6	-4	0	-13%	1
CCCc1c2c(cc3c(=O)cc(C(=O)OCC)oc13)CCCC2	6	19	4	5	-1%	0
CCOc1cc(CNCc2ccccc2)ccc1OCc1ccc(Cl)cc1	-11	7	-20	3	-2%	35*
CCN(CC)CCNc1ccnc2cc(Cl)ccc12	-30	-80*	2	-1	0%	3
O=C([C@H]1O[C@@H](n2ccc(=O)[nH]c2=O)[C@H](O)[C@@H]1O)N(CCC1=CCCCC1)CC1CC1	-15	0	/	/	/	/
Cc1cc(OCC(O)CN2CCc3ccccc3C2)ccc1Cl (stereo not drawn)	-20	-98*	11	-10	4%	5
CCOc1ccc(/C(O)=C/C(=O)C(=O)Nc2ccc(S(=O)(=O)NC(C)=O)cc2)cc1	-10	-60*	12	-1	10%	-1
O=C(Cn1ccccc1=S)c1ccc(Cl)c(Cl)c1	-7	-10	/	/	18%	/
Cc1cc(C(=O)Nc2c(C)nn(Cc3ccc(F)cc3)c2C)on1	-1	-8	5	/	-3%	7
Cc1cccc(C(=O)N2CCCC(N3CCN(c4cccc(Cl)c4)CC3)C2)n1 (stereo not drawn)	6	4	-12	-1	-1%	2
Cc1ccc(N2CC(NC(=O)c3ccco3)CC2=O)cc1C (stereo not drawn)	6	/	/	-1	-4%	1
C[C@]12CCC(=O)C[C@@H]1CC[C@@H]1[C@@H]2CC[C@]2(C)C=CC[C@@H]12	35*!	19	16	2	6%	1
Nc1nc(-c2ccc(-c3ccccc3)cc2)cs1	-5	-23	-47*	-6	13%	1
O=C1/C(=C/c2ccncc2)SC(=S)N1C1CCS(=O)(=O)C1 (stereo not drawn)	-4	-14	-6	-1	28%	1
Cc1cccc(NC(=O)NC2CC3CCC(C2)N3Cc2ccco2)c1 (stereo not drawn)	-9	-7	8	-6	3%	1
Cc1[nH][nH]c(=O)c1C(c1ccc(O)c([N+](=O)[O-])c1)c1c(C)[nH][nH]c1=O	-4	-5	1	-6	1%	-1
CCC(=O)N1CCc2cc(S(=O)(=O)NCCC(=O)NCc3ccc(OC)cc3)ccc21	-1	/	-44*	-1	10%	1
SMILES	DRD3 agonist	DRD3 antagonist	D1 antagonist	D1 potentiator	ERG-DNA inh	D1 agonist
CCOC(=O)C1(C)CCN1C(=O)c1cccc(OC)c1 (stereo not drawn)	8	18	/	/	/	/
CC[C@H](C)[C@H]1CNC(=S)N1CC1CCN(CCCCc2ccccc2)CC1	-45	-65*	/	/	7%	/
CCCCCCc1cc2cc(/C(N)=N/NC(=O)c3ccncc3)c(=O)oc2cc1O	24	20	/	-1	0%	114*
O=C(C1CCC1)N1CCN(c2ccnc3cc(Cl)ccc23)CC1	19	28	-11	-4	0%	7
C=CCC1Cc2c(cccc2[N+](=O)[O-])C(CC=C)N1 (stereo not drawn)	41*	8	0	-5	7%	10
COc1cccc(C(=O)NCCSc2c(C)[nH]c3ccccc23)c1OC	8	22	-38*	-13	-8%	16
O=S1(=O)CC(N2CCN(CC3CC3)CC2)CN1Cc1ccc(F)cc1 (stereo not drawn)	-9	-9	/	/	/	/
COc1cc2c(cc1OC)C(COc1cccc(C(F)(F)F)c1)NCC2 (stereo not drawn)	-9	?	3	-7	33%	32*
Fc1ccc(-n2cc(-c3ccccc3)c3c(=S)nc[nH]c32)cc1	-4	-2	-41*	-14	-1%	2
CC[C@@H](C)[C@H](NC(=O)OC(C)(C)C)c1nnc(S(=O)(=O)Cc2cc(C)ccc2C)o1	-8	-79*	-15	-5	10%	6
COc1ccc(OC)c(C2C(C(=O)Nc3nc4ccccc4s3)=C(C)NC3=C2C(=O)CCC3)c1 (stereo not drawn)	30*	44	-16	-7	-3%	4
CNC(=O)/C(C#N)=C\c1ccc(CNS(=O)(=O)c2ccc(Cl)cc2)o1	5	-7	-69*	-4	-4%	1
Cc1cc(=O)n2[nH]c(=O)c(N=Nc3ccccc3)c2[nH]1	-4	-84*	3	-2	-7%	3
CC(CN1CCCCC1)NC(=O)c1scnc1-c1ccccc1 (stereo not drawn)	-21	-84*	/	/	/	/
CCC(=O)Nc1ccc(CC)cc1-c1nc2ccccc2n(CC(=O)Nc2cccc(OC)c2)c1=O	-11	/	9	-1	6%	0
COc1cc2cc(Oc3ccc4ccc(=O)oc4c3)c(=O)oc2cc1O[C@@H]1O[C@H](CO)[C@@H](O)[C@H](O)[C@H]1O	17	14	/	/	0%	/
O=C(NC1=NCCS1)c1cc(-c2ccc(F)cc2)nc2ccccc12	-5	-9	-37*	-4	1%	-1
CC(=O)N(/N=C1\Sc2ccccc2C1=O)c1ccccc1	-2	-59*	-44*	-7	-15%	5
